About 5,200 (1.7%) of roughly 300,000 compounds were called active. The sample holds actives, similar compounds and a random draw of the others, so the mix is not that of the screen. Values without a mark were called inactive.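 The calls were made as follows: active = mean replicate activation of at least 50% with a set share of replicates each reaching 50%; inconclusive = only one of those two conditions met; inactive = mean below 50% and too few replicates reaching it.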
experiment: HSF-1 response element luciferase induction – NIH3T3-HGL cells, MG132 stress, luminescence, single point, primary screen (AID 504408); conditions: NIH3T3-HGL HSF-1 luciferase reporter, MG132, 8 h; at 9 µM; hits give high values;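 also: 0% = median of the neutral control wells and 100% = twice that signal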

Structure (SMILES) | activation
O=C(CSC1c2ccccc2-c2ccccc21)N/N=C/c1ccccc1 | -4.94%
CN(C)CC1Oc2ccccc2OC1(O)c1ccccc1 (stereo not given) | 89.4% (active)
COc1ccc(C2NCc3ccc4c(c3-n3cccc32)OCO4)cc1OC (stereo not given) | 4.67%
O=C(COC(=O)c1ccccc1)Nc1ccc(Cl)cc1C(=O)c1ccccc1 | -9.79%
CCOC(=O)C1SC2(C(F)(F)C(F)F)CC1(O)c1c(c(OC)c3occc3c1OC)O2 (stereo not given) | -4.08%
O=C(O)C1CSC(c2cccnc2)N1 (stereo not given) | 3.54%
COC(=O)N1C(c2ccccc2)C1c1ccccc1 (stereo not given) | 50.1% (active)
O=C(CCN1CCCCC1)NCC(=O)Nc1ccc(Br)cc1C(=O)c1ccccc1 | -6.9%
CCCOC(=O)C1C2c3ccccc3C(c3ccccc32)C1C(=O)O (stereo not given) | -7.72%
CCOc1ccc(CN(CCCl)CCCl)cc1C(=O)OC | 68.2% (active)
COC(=O)C(c1ccccc1)N1CCCCCC1 (stereo not given) | 1.63%
O=C(O)COc1ccccc1/C=C1\C(=O)NC(=O)N(CCC2=CCCCC2)C1=O | 10%
CC[C@H]1CC2CN3CCc4c([nH]c5ccccc45)C(C(=O)OC)(C2)C13 (stereo not given in full) | 3.35%
O=C1NC(=O)N(Cc2ccco2)C(=O)/C1=C\c1ccc(-c2ccc(F)cc2)o1 | 14.8%
COc1ccc(-n2c(-c3ccccc3)nc3ccccc3c2=O)cc1 | -4.8%
CC12CCC3C(CCC4CC(=O)CCC43C)C1CC(=NO)C2=O (stereo not given) | -22.3%
CNC(=O)O/N=C(\N)Cc1csc2ccc(Cl)cc12 | 27.8%
C=CCn1c(O)c(/C=N/N2CCOCC2)c(=O)[nH]c1=S | 35%
O=C1NC(=O)N(CCc2ccc(F)cc2)C(=O)/C1=C/C=C/c1ccccc1 | 196% (active)
O=C(NC(=S)N1C[C@H]2C[C@H](C1)c1cccc(=O)n1C2)c1ccc(F)cc1 | -0.361%

Source: PubChem BioAssay AID504408 (Broad Institute, 2011)
